Measurements taken from PubChem BioAssay (Tox21).
Several values for one entry are separate records, joined by “and”; a condition that tells them apart may be missing. Equal entries are not always repeated. Results filed as inconclusive are left out. A call without a number means that no potency is given here. More than one record can exist for a structure, and the calls need not agree. Activity calls are given as the source filed them. Unless noted, the call rests on the fitted dose curve; in most records, active means well fitted curve in the direction sought with a large enough effect in the repeat runs; inconclusive means weak or mixed curves; inactive means no such curve, though single readings can be large; an effect the other way counts as inactive or inconclusive.

Assays:
[1] = A CellTox Green Cytotoxicity Assay to monitor cytotoxicity in HepG2 cells - 32 hour (AID 1224883); further: nearly all actives have a fitted effect of over 50% in size
How it was run: (§1)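 HepG2 cells, 600/well, preincubated 5 h with CellTox Green dye, then exposed to Tox21 compounds in DMSO at 37 C for up to 40 h. Dead-cell DNA fluorescence read at the indicated time point.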

[2] = A CellTox Green Cytotoxicity Assay to monitor cytotoxicity in HEK293 cells - 8 hour (AID 1224884); further: nearly all actives have a fitted effect of over 35% in size; further: potency means the concentration at half of the fitted maximal effect
How it was run: (§2)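 HEK293 cells, 600/well, were preincubated 5 hours and then exposed to compounds at 37 C for up to 40 hours. A cell-impermeant cyanine dye staining dead-cell DNA was read by fluorescence at 0, 8, 16, 24, 32 and 40 h time points.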

[3] = qHTS RealTime-Glo MT Cell Viability Assay in HepG2 cells - 16 hour (AID 1224885); further: nearly all actives have a fitted effect of over 50% in size
How it was run: (§3)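 HepG2 suspension premixed with RealTime-Glo reagents is plated at 600 cells per well and left 5 h at 37 C/5% CO2. Compounds in DMSO then go in, and bioluminescence reflecting viable cell number is recorded over 40 h.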

[4] = qHTS RealTime-Glo MT Cell Viability Assay in HEK293 cells - 24 hour (AID 1224886); further: top concentration of the series differs between compounds; nearly all actives have a fitted effect of over 50% in size
How it was run: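 Reads taken at 0, 8, 16, 24, 32 and 40 h from the same wells. HEK293 cells (600/well) carried RealTime-Glo reagents from seeding, with compound added after a 5 h settle at 37 C.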

[5] = qHTS RealTime-Glo MT Cell Viability Assay in HEK293 cells - 8 hour (AID 1224887); further: top concentration of the series differs between compounds; nearly all actives have a fitted effect of over 50% in size
How it was run: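 600 cells/well were plated with the nonlytic NanoLuc/prosubstrate reagent, pre-incubated 5 h, then given 23 nL of compound in DMSO. Incubation at 37 C for 40 h, with luminescence from viable-cell-reduced substrate read repeatedly from 0 h.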

[6] = A CellTox Green Cytotoxicity Assay to monitor cytotoxicity in HEK293 cells - 16 hour (AID 1224888); further: nearly all actives have a fitted effect of over 35% in size
How it was run: as §2

[7] = A CellTox Green Cytotoxicity Assay to monitor cytotoxicity in HepG2 cells - 8 hour (AID 1224890); further: nearly all actives have a fitted effect of over 45% in size
How it was run: as §1

[8] = qHTS assay to identify small molecule antagonists of the estrogen receptor alpha (ER-alpha) signaling pathway using the BG1 cell line in the presence of 0.1 nM 17-beta-estradiol - cell viability counter screen (AID 1259241); further: nearly all actives have a fitted effect of over 40% in size
How it was run: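 Estradiol-stimulated (0.1 nM) VM7Luc4E2 cells exposed to compounds 22 hr; viability measured by fluorescence of cleaved CellTiter-Fluor substrate after 30 min.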

[9] = qHTS assay to identify small molecule antagonists of the androgen receptor (AR) signaling pathway using the MDA cell line in the presence of 0.5 nM R1881 - cell viability counter screen (AID 1259242); further: nearly all actives have a fitted effect of over 45% in size
How it was run: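 MDA-kb2 cells (MMTV-luciferase, AR/GR responsive) were treated with compounds plus 0.5 nM R1881 (final) for 16 hr at 37C, 0% CO2. Viability was then read in the same wells as live-cell protease fluorescence (CellTiter-Fluor, 30 min).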

[10] = molecular target: Estrogen receptor (Homo sapiens) (UniProt P03372); assay: qHTS assay to identify small molecule antagonists of the estrogen receptor alpha (ER-alpha) signaling pathway using the BG1 cell line in the presence of 0.1 nM 17-beta-estradiol (AID 1259244); further: nearly all actives have a fitted effect of over 50% in size
How it was run: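 VM7Luc4E2 cells (endogenous full-length ER-alpha, 4×ERE-luciferase), kept 5 days in phenol red-free, charcoal-stripped FBS medium; 4,000 cells/well. Compounds added with 0.1 nM (final) 17beta-estradiol, 22 hr at 37C; luminescence read with ONE-Glo after 30 min.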

[11] = qHTS assay to identify small molecule phospholipidosis (PLD) inducers (AID 1259344; active means well fitted curve in the direction sought with a large enough effect; an effect the other way counts as inactive or inconclusive)
How it was run: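 HepG2 cells grown on collagen I take up LipidTOX Red while exposed to compound for 24 h; after fixation they are imaged at 20x and pit metrics are extracted.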

[12] = qHTS assay to identify small molecule HDAC inhibitors (AID 1259364); further: nearly all actives have a fitted effect of over 45% in size; further: potency means the concentration at half of the fitted maximal effect
How it was run: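 Wild-type HCT-116 cells, plated overnight at 37 C, exposed to compounds 2 hr at 37 C; luminogenic HDAC-Glo substrate then added 30 min at room temperature. Luminescence reports relative endogenous class I/II HDAC activity.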

[13] = qHTS assay to identify small molecule agonists of the sonic hedgehog signaling (Shh) pathway - cell viability counter screen (AID 1259366); further: nearly all actives have a fitted effect of over 50% in size; further: potency means the concentration at half of the fitted maximal effect
How it was run: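 Same-well cytotoxicity read. Gli1-Luc reporter 3T3 cells; compounds 24hr, 37C/5% CO2; CellTiter-Fluor fluorescence.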

[14] = qHTS assay to identify small molecule antagonists of the sonic hedgehog signaling (Shh) pathway - cell viability counter screen (AID 1259367); further: nearly all actives have a fitted effect of over 55% in size; further: potency means the concentration at half of the fitted maximal effect
How it was run: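 After a 4 hr settling period, 3T3 Gli1-Luc cells were treated with DMSO-dissolved chemicals and conditioned medium, kept 24 hr at 37C in 5% CO2, and assayed for viability by CellTiter-Fluor fluorescence following 1 hr reagent incubation.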

[15] = qHTS assay to identify small molecule agonists of the sonic hedgehog signaling (Shh) pathway (AID 1259368; calls by dose curve;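 further: NIH/3T3-derived 3T3Gli1-Luc cells carrying a stable Gli1-driven firefly luciferase reporter; series mostly up to about 92 µM; nearly all actives have a fitted effect of over 15% in size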)
How it was run: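 NIH/3T3-derived 3T3Gli1-Luc cells with stably integrated Gli1-driven firefly luciferase, 2,000 cells/well, compounds added after 4 hr. Incubated 24 hr at 37C, 5% CO2; luminescence read after 30 min with luciferase reagent at room temperature.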

[16] = qHTS assay to identify small molecule antagonists of the sonic hedgehog signaling (Shh) pathway (AID 1259369; calls by dose curve; further: nearly all actives have a fitted effect of over 45% in size; further: potency means the concentration at half of the fitted maximal effect)
How it was run: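 NIH/3T3-derived Gli1-Luc reporter cells plated 4 h, dosed with compound, then stimulated with conditioned medium for 24 h at 37 C. Firefly luciferase luminescence read after 30 min with detection reagent at room temperature.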

[17] = qHTS RealTime-Glo MT Cell Viability Assay in HepG2 cells - 0 hour (AID 1224889); further: nearly all actives have a fitted effect of over 50% in size
How it was run: as §3

[18] = qHTS assay to identify small molecule HDAC inhibitors - cell viability counter screen (AID 1259365)
How it was run: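 After overnight seeding at 1,500 cells per well, wild-type HCT-116 cultures took up compounds in DMSO for 2hr at 37 C. Viable cell content came from luminescence with CellTiter-Glo.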

[19] = molecular target: Androgen receptor (Homo sapiens) (UniProt P10275); assay: qHTS assay to identify small molecule antagonists of the androgen receptor (AR) signaling pathway using the MDA cell line in the presence of 0.5 nM R1881 (AID 1259243); further: nearly all actives have a fitted effect of over 50% in size
How it was run: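 MDA-kb2 cells (MMTV-luciferase, responsive to AR and GR) at 3,000/well, rested 5 h at 37C, 0% CO2, then given compounds plus 0.5 nM R1881 (final) for 16 hr. Luciferase read with ONE-Glo after 30 min at room temperature.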

Chain of Estrogen receptor (Homo sapiens) (P03372 whole entry, looked up): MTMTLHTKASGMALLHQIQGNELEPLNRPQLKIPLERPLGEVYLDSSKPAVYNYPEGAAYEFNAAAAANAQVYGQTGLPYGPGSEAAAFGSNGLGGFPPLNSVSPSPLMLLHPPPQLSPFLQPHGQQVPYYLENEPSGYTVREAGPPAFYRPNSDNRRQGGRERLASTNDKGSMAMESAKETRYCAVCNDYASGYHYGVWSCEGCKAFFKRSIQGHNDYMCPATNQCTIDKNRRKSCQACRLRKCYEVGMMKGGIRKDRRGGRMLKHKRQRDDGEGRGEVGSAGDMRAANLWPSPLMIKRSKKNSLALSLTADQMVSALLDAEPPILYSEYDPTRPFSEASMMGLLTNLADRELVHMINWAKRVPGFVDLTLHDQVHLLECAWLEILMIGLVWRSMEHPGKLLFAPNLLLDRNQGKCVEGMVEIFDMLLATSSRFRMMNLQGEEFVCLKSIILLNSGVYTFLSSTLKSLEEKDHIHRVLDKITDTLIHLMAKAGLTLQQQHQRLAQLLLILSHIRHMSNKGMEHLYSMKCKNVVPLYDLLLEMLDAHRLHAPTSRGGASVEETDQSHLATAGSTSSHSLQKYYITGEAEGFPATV
Chain of Androgen receptor (Homo sapiens) (P10275 whole entry, looked up): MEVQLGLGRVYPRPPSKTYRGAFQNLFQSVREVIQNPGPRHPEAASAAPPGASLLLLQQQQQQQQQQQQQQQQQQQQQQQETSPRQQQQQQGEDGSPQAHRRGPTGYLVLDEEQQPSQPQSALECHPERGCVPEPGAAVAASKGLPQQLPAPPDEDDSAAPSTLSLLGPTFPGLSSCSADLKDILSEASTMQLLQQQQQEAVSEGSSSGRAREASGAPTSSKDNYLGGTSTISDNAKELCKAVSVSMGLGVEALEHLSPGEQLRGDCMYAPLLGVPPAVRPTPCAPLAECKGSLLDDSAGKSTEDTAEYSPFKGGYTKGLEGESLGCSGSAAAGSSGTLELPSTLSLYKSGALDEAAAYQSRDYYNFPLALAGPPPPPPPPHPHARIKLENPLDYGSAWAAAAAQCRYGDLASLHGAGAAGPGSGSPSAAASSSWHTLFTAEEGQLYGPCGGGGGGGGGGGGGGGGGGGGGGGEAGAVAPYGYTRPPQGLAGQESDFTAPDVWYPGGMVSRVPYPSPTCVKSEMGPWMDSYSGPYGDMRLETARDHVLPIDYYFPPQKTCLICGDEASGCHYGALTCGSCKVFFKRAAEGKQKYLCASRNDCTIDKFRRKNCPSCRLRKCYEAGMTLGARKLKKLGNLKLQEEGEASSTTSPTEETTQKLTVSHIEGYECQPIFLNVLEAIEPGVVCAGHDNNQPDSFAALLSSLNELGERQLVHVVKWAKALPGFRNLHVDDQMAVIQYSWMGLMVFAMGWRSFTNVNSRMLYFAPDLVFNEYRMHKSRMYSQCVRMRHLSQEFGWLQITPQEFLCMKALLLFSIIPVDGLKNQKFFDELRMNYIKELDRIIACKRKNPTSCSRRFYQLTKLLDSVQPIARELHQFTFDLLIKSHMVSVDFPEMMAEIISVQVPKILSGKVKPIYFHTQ

| SMILES | Potency [1] | Potency [2] | Potency [3] | Potency [4] | Potency [5] | Potency [6] | Potency [7] | Potency [8] | Potency [9] | Potency [10] | outcome [11] | Potency [12] | Potency [13] | Potency [14] | Potency [15] | Potency [16] | Potency [17] | Potency [18] | Potency [19] |
| --- | --- | --- | --- | --- | --- | --- | --- | --- | --- | --- | --- | --- | --- | --- | --- | --- | --- | --- | --- |
| O=c1c(O)c(-c2ccc(O)c(O)c2)oc2cc(O)cc(O)c12 | inactive | inactive | inactive | inactive | inactive | inactive | inactive | inactive | inactive | inactive | inactive | 27.3 µM (active) and 24.5 µM (active) and 11.9 µM (active) | 30.9 µM (active) | 48.6 µM (active) and inactive | inactive | inactive | – | – | – |
| Brc1ccc(Oc2ccc(Br)cc2)cc1 | inactive | – | inactive | inactive | inactive | inactive | inactive | inactive | inactive | – | – | inactive | inactive | inactive | inactive | inactive | inactive | inactive | – |
| Nc1cccc(C(F)(F)F)c1 | inactive | 40.1 µM (active) and inactive | inactive | inactive | inactive | inactive | inactive | inactive | inactive | inactive | – | inactive | inactive | inactive | inactive | inactive | inactive | inactive | – |
| O=[N+]([O-])c1cc(C(F)(F)F)ccc1Cl | inactive | inactive | inactive | inactive | inactive | inactive | inactive | inactive | inactive | – | – | inactive | inactive | inactive | inactive | inactive | inactive | – | inactive |
| CC1(C)C(=O)N(Cl)C(=O)N1Cl | inactive | inactive | inactive | inactive | inactive | inactive | inactive | inactive | inactive | inactive | – | inactive | inactive | inactive | inactive | inactive | inactive | – | – |
| Cc1cccc(C)c1[N+](=O)[O-] | inactive | – | inactive | inactive | inactive | inactive | inactive | inactive | inactive | – | – | inactive | inactive | inactive and 48.6 µM (active) | inactive | inactive and 24.3 µM (active) | inactive | inactive | – |
| C=C(CC(=O)O)C(=O)O | inactive | – | inactive | inactive | inactive | inactive | inactive | inactive | inactive | – | – | inactive | inactive | inactive | inactive | inactive | inactive | inactive | – |
| CC(=O)C(C)C | inactive | – | inactive | inactive | inactive | inactive | inactive | inactive | inactive | inactive | – | inactive | inactive | inactive | inactive | inactive | inactive | inactive | – |
